Here are results for 94 compounds from PubChem BioAssay AID624125 (The Scripps Research Institute Molecular Screening Center, 2012).

About 2,600 (0.72%) of roughly 360,000 compounds were called active. Many of the other results were omitted from the sample, so actives are more common in it than they were. Values without a mark were called inactive.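 The calls were made as follows: active = inhibition above its plate's cutoff, the mean inhibition of sample wells plus 3 SD (cut at about 27% in these data); inactive = the rest.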

This assay deals with Muscarinic acetylcholine receptor M4 (Homo sapiens) (UniProt P08173). Description: human M4 muscarinic receptor antagonists, primary screen, CHO cells, Fluo-8 calcium fluorescence (AID 624125).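 Also: 0% = acetylcholine EC80 with DMSO and 100% = DMSO without agonist.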 The following applies: CHO-hM4 cells, ACh EC80, Fluo-8 calcium fluorescence; at 3 µM; hits give high values.
Muscarinic acetylcholine receptor M4 (Homo sapiens), sequence (P08173 whole entry, looked up): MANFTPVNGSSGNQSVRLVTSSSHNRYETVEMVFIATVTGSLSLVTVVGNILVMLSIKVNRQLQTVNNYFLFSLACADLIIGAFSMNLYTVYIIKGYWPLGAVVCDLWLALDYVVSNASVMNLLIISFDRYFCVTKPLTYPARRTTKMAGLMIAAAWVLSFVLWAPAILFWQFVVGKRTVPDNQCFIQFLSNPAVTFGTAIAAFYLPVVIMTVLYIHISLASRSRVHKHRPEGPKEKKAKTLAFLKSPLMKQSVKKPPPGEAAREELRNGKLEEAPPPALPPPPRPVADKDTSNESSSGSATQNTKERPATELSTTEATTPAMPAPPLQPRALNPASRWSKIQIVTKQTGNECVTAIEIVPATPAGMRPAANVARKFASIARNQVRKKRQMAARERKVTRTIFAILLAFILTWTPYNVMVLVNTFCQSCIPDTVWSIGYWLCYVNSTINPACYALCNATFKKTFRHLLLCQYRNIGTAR
For `O=C(NC(Cc1ccc(O)cc1)C(=O)O)/C(=C/c1ccccc1)NC(=O)c1ccccc1` (centres undefined), the inhibition – broadly, the drop in the measured response relative to a control, in per cent – was 0.71%. As to `Cc1cccc(CSc2nc3c(c(=O)n2C)SCC3)c1`, the inhibition was 30.4% (active). The result for `CC(Sc1nncn1C)C(=O)Nc1cc(C(F)(F)F)ccc1N1CCOCC1` (centres undefined) reads -5.32%. The result for `CCOC(=O)C1C(C)C(C(C)(C)C)N(S(=O)(=O)c2ccc(C)cc2)C1c1ccccc1` (centres undefined) reads 37.7% (active); that for `O=C(/C=C/c1ccc(Cl)cc1)Nc1ccc(S(=O)(=O)Nc2ncccn2)cc1`, 0.88%; that for `COc1ccc(-c2onc3ccc(C(C)=O)cc23)cc1`, -10.7%. The result for `CCOC(=O)[C@H]1[C@H]2COc3ccc(C)cc3[C@@H]2N2C(=O)CN(Cc3ccc(F)cc3)C(=O)[C@@]12C` reads 56.2% (active); that for `CC(C)c1cc(C(=O)N(C)C2CCCN(Cc3ccccc3F)C2)n(C)n1` (centres undefined), -12.6%; that for `COc1cccc(CNc2nc(NCc3ccccc3OC)nc3ccsc23)c1`, 13.8%. For the compound `CCCCCCC(O)(CCN1CCCCC1)c1ccccc1` (centres undefined), the inhibition is 88.2% (active). The result for `CC(C)CCN1C(=O)c2ccc(C(=O)Nc3cccc(S(N)(=O)=O)c3)cc2C1=O` reads 4.89%; that for `COc1ccc(C(=O)Oc2ccc(-c3nnco3)cc2)cc1S(=O)(=O)N1CCOCC1`, -11.2%. The result for `CC(=O)NC(C(=O)NCC(N)=O)C(C)C` (centres undefined) reads -7.93%. In the case of `COc1ccc(CN2CCCC(C(=O)c3ccc(Cl)cc3)C2)cc1Cn1cncn1` (centres undefined), the inhibition is 38.6% (active). The result for `CCN(CC)CCNCC(=O)Nc1ccc(Oc2ccccc2)cc1` reads -0.82%; that for `Cc1cc(Cl)ccc1C(=O)C1CCCN(C(=O)CCN2CCCO2)C1` (centres undefined), 4.93%.

Consider `C[C@H]1[C@H]2c3nc4ccccc4n3C[C@H]1ON2C1CCCCC1`, for which the inhibition was -2.5%. Under `NC(=O)C1(N2CCCC2)CCN(Cc2ccccc2)CC1` stands -8.47%; under `CC(C)(C)C(=O)COC(=O)c1cc(S(=O)(=O)N2CCCCC2)ccc1N1CCOCC1`, -6.6%. Under `Cc1cc(NS(=O)(=O)c2ccc(NC(=S)NC(=O)c3ccc(F)cc3Cl)cc2)no1` stands 9.04%; under `CN(C)CC/C=C1\c2ccccc2CSc2ccccc21`, 83% (active). Regarding `CCCCC[C@@H]1C=C(C(=O)OCC)[C@H](c2ccccc2)N1S(=O)(=O)c1ccc(C)cc1`, the inhibition was -11.2%. The result for `CCN(CC)CCOC(=O)c1ccc(NC(=O)CNC(=O)c2ccccc2)cc1` reads -1.05%. Under `O=C1C(Cl)=C(Oc2ccccc2)C(=O)c2ccccc21` stands 43.5% (active); under `CCc1ccccc1NC(=O)CN(C)C(=O)COc1ccc(C)nc1[N+](=O)[O-]`, -2.74%; under `Cc1cc(=O)oc2cc(NC(=O)C3CC(=O)N(Cc4ccccc4)C3)ccc12` (centres undefined), -0.59%. Turning to `O=C(Nc1ccccc1)c1nnsc1S(=O)(=O)c1ccc(Cl)cc1`, the inhibition is 70.3% (active). The result for `CC(=O)c1ccc(N2CCN(C(=O)c3ccc4nc[nH]c4c3)CC2)cc1` reads 4.68%; that for `COc1ccc(NC(=O)N(C)C[C@H]2Oc3ccc(NC(=O)C4CC4)cc3C(=O)N([C@H](C)CO)C[C@@H]2C)cc1`, -10%; that for `CSCCC(NS(=O)(=O)c1ccccc1F)C(=O)N1CC=C(c2ccccc2)CC1` (centres undefined), 3.15%. The result for `Cc1sc2ncnc(N3CCC(C(=O)NNC(=O)c4ccc(F)cc4)CC3)c2c1C` reads -17.4%. Consider `CN(Cc1c(F)cccc1Cl)S(=O)(=O)c1cccs1`, for which the inhibition is -12.9%. Under `CC(NCCO)C(=O)C12CC3CC(CC(C3)C1)C2` (centres undefined) stands 2.3%; under `Cc1cc2cc(CNC(=O)c3cccs3)ccc2[nH]1`, -4.44%. The result for `Cn1c(CCC(=O)Nc2ccccc2F)nnc1SCC(=O)Nc1ccccc1Cl` reads -10.1%; that for `COc1ccc(S(=O)(=O)N(C)C[C@H]2Oc3ccc(NS(=O)(=O)c4cccs4)cc3CC(=O)N([C@H](C)CO)C[C@H]2C)cc1`, 5.37%. For `CC(CN1CCCCC1)c1ccccc1` (centres undefined), the inhibition is 5.04%.

With `O=C1C(=O)N(CCCO)C(c2ccccc2)/C1=C(\O)c1ccc(Br)cc1` (centres undefined), the inhibition is 3.51%. For the compound `C/C(=N\N1CCN(Cc2ccc(C)cc2)CC1)c1ccco1`, the inhibition was 1.69%. Under `Fc1cccc(Cc2c(-c3ccc(Cl)cc3)nc3ccc(Cl)cn23)c1` stands -24.1%; under `COc1cc(SC#N)ccc1N=Cc1c(C)[nH]n(-c2ccc(C)cc2)c1=O`, 39.7% (active).

For the compound `CCOC(=O)CSc1nnc(NC(=O)C2CC(=O)N(c3ccc(F)cc3)C2)s1` (centres undefined), the inhibition was 5.76%. The result for `COc1ccccc1C(CNC(=O)c1cccc(NS(=O)(=O)c2ccc(Br)cc2)c1)N(C)C` (centres undefined) reads 10.7%; that for `CCCCC(=O)NNC(=S)NC(=O)C(c1ccccc1)c1ccccc1`, 59.9% (active); that for `C=CCn1c(SCC(=O)NCc2ccccc2)nnc1-c1cc(Br)ccc1O`, 10.6%. The result for `Cc1cc([N+](=O)[O-])c(=O)[nH]c1C` reads 3.71%; that for `CCN(CC)c1ccc(NC(=O)c2ccc(Cl)nc2)cc1`, 1.79%; that for `O=C(Cc1ccc(Cl)cc1)NC(=S)Nc1ccccc1O`, 59% (active). Under `Cc1ccc(S(=O)(=O)/N=C2\C=C(NS(=O)(=O)c3ccc(C)cc3)C(=O)c3ccccc32)cc1` stands 4.16%.

In the case of `Cc1cc(CN(C)C(=O)c2cc(COc3ccc(C)c(C)c3)on2)n[nH]1`, the inhibition is -2.16%.

As to `CCOC(=O)C1(Cc2ccccc2C)CCCN(C(=O)CN2C(=O)CSC2=O)C1` (centres undefined), the inhibition was 4.46%. The result for `CCN(CC)N=Nc1cccc(NC(C)=O)c1` reads 5.94%. `CCN(Cc1ccccc1)C(=O)CSc1nc(C)cc2c1C(=O)OC2`: the inhibition was 8.21%.

Take `Cc1ccc(C(=O)N(CN2CCCC2=O)c2ccc(F)cc2)cc1`: the inhibition was 6.56%. The result for `Cc1cc(S(=O)(=O)N2CCOCC2)ccc1OCC(=O)Nc1cccc(C(F)(F)F)c1` reads 14.2%; that for `OCCC1CN(Cc2cccc(OC3CCCC3)c2)CCN1Cc1ccsc1` (centres undefined), 2.69%. On to `O=C(/C=C/[C@H]1O[C@@H](n2ccc(=O)[nH]c2=O)[C@H](O)[C@@H]1O)NCc1ccccn1`, for which the inhibition was -0.74%. Regarding `O=C1c2ccccc2C(=O)N1CCC(O)C[N+](=O)[O-]` (centres undefined), the inhibition is -2.27%. As to `C#CC(CCN1CCCCC1)(OC)c1ccccc1` (centres undefined), the inhibition is 44.6% (active).

As for `Cc1c(C(=O)Nc2ccccc2)sc2nc3n(c(=O)c12)CCCCC3`, the inhibition is -0.96%. Consider `Cn1c2c(c(=O)n(C)c1=O)C1c3ccccc3OCC1C(C)(C)O2` (centres undefined), for which the inhibition was -10.5%. The result for `Cc1ccc(S(=O)(=O)N(CC(=O)NCCSC2CCCCC2)c2ccccc2F)cc1` reads -2.75%; that for `COc1ccccc1CSc1ncc(-c2ccc([N+](=O)[O-])cc2)[nH]1`, -1.68%; that for `C=CC1=C(C(=O)O)N2C(=O)[C@@H](NC(=O)/C(=N/OCC(=O)O)c3csc(N)n3)[C@H]2SC1`, -12.2%. As for `CCOC(=O)[C@]12CCCC=C1N(CCC1=CCCCC1)C(=O)[C@H](CC(=O)NCCCOC)C2`, the inhibition is -3.81%. Under `COc1cc(/C=C(\C#N)C(=O)Nc2ccc3ccccc3c2)c([N+](=O)[O-])cc1OC` stands 28.5% (active); under `COC(=O)/C(=C1\Oc2ccc(C(C)(C)C)cc2S1)C(F)(F)F`, -0.07%; under `CCCCN(CCCC)CCC(O)c1cc2c(Cl)cc(Cl)cc2c2cc(C(F)(F)F)ccc12` (centres undefined), -6.99%. Consider `COc1ccccc1C(CNC(=O)c1cccc(S(=O)(=O)Nc2ccc(F)cc2)c1)N(C)C` (centres undefined), for which the inhibition is 48.7% (active).

As for `C=CC1=C(C(=O)O)N2C(=O)[C@@H](NC(=O)/C(=N\OCC(=O)O)c3csc(N)n3)[C@H]2SC1`, the inhibition was -25.2%. The result for `CCOC(=O)C1C(c2ccc(O)cc2)NC(=O)NC1(O)C(F)(F)F` (centres undefined) reads 5.66%; that for `C/C(=N\NS(=O)(=O)c1ccc(Cl)cc1)c1ccc(NC(=O)c2ccco2)cc1`, 7.91%; that for `Cc1cccc2cc3c(N)c(C(=O)N4CCCc5ccccc54)sc3nc12`, 26.9% (active). Under `Cc1ccc(C(C)C)cc1OCCN1CCCC1` stands 9.89%; under `CSc1nc2nc(-c3cccc(C(F)(F)F)c3)ccn2n1`, -1.52%; under `CCN1CCN(c2ccc(S(=O)(=O)N3CCCCC3)cc2NC(=O)c2cccc(NC(C)=O)c2)CC1`, -6.66%.

On to `CCCCCCn1c(=O)n2n(c1=O)C[C@]1(OC(=O)NCc3ccc(OC)c(OC)c3)CN(S(=O)(=O)c3ccc(C)cc3)C[C@]1(O)C2`, for which the inhibition was -8.79%. Under `CC(C)c1ccc(OCC(O)CN2CCN(c3ccccn3)CC2)cc1` (centres undefined) stands -9.52%. Take `CCC1OC(c2ccc([N+](=O)[O-])cc2)=Nc2ccccc21` (centres undefined): the inhibition is 31.2% (active).

Take `Cc1cccc(-n2c(O)c(C=Nc3ccccc3N)c(=O)[nH]c2=O)c1`: the inhibition is 4.12%. The result for `O=C(O)C1CCN1C1CCCCC1` (centres undefined) reads 2.3%; that for `Cc1ccc(S(=O)(=O)N2CCCC(C(=O)N3CCN(C)CC3)C2)cc1` (centres undefined), 11.1%. The result for `c1ccc(C(=NNc2nc3ccccc3s2)c2ccccn2)cc1` reads 56.1% (active).

On to `Clc1ccc(C=NC23CN4CN(CN(C4)C2)C3)cc1`, for which the inhibition is -1.64%. The result for `CCCOCC(O)CC(CC)C(=O)NNC(=S)Nc1ccccc1` (centres undefined) reads -8.64%. Under `N=c1c2c3c(sc2ncn1CCCN1CCOCC1)CCCCC3` stands 10.8%. Take `COc1ccccc1C(=O)NCCn1cc(SCC(=O)NCc2ccco2)c2ccccc21`: the inhibition is 6.25%.

Take `FC(F)(F)c1cccc(-c2cc3ccccc3nc2N2CCCC2)c1`: the inhibition is 2.79%.

With `Cc1ccc(OC(=O)c2c(C)nn(-c3ccccc3)c2C)cc1`, the inhibition was -5.29%.

`CN(CC(=O)Nc1ccc(F)cc1)CC(=O)Nc1ccc(Cl)c(S(=O)(=O)N2CCOCC2)c1`: the inhibition was -7.68%.

As for `CC1(C)CC(N2CCN(C(c3ccccc3)c3ccccc3)CC2)=CC(=[N+]2CCCCC2)C1`, the inhibition is 56.8% (active). As to `C[C@H]1CN([C@@H](C)CO)C(=O)Cc2cc(NC(=O)Cc3ccccc3)ccc2O[C@H]1CN(C)S(=O)(=O)c1cccs1`, the inhibition is 35.1% (active).

Turning to `Cc1ccc(C2Nc3ccccc3C(=O)N2CCN2CCNC2=O)cc1` (centres undefined), the inhibition was -5.69%. In the case of `Cc1cccc(C)c1NC(=O)c1ccc(CN2CCc3ccccc3C2)cc1`, the inhibition was 12.8%.
